Assay results reported in PubChem BioAssay AID504333 (National Center for Advancing Translational Sciences (NCATS), 2011).
The campaign covered roughly 360,000 compounds. About 16,000 (4.4%) were called active. Not shown: some 9% with an inconclusive outcome. The sample holds actives, similar compounds and a random draw of the others, so the mix is not that of the screen. A number with no mark means an inactive call. Calls follow the shape of the dose curve; as a rule, active = well fitted inhibition curve with a large enough effect; inconclusive = small, poorly fitted or top-dose-only effect; inactive = no such curve, though single readings can be large or run the other way.
% is scaled to controls: 0 for no effect and ±100 for the full control effect; potency is read from the fitted curve at half-maximal effect.
Also: nearly all actives have a fitted effect of over 60% in size.

These compounds were tested against Bromodomain adjacent to zinc finger domain protein 2B (Homo sapiens) (UniProt Q9UIF8) (assay: qHTS Assay for Inhibitors of BAZ2B). Details: AlphaScreen BAZ2B-H3K14Ac peptide displacement; series mostly up to 114 µM; activity change, negative = inhibition: at the top concentration.
Bromodomain adjacent to zinc finger domain protein 2B (Homo sapiens), sequence (Q9UIF8 whole entry, looked up, the tested form may be a part): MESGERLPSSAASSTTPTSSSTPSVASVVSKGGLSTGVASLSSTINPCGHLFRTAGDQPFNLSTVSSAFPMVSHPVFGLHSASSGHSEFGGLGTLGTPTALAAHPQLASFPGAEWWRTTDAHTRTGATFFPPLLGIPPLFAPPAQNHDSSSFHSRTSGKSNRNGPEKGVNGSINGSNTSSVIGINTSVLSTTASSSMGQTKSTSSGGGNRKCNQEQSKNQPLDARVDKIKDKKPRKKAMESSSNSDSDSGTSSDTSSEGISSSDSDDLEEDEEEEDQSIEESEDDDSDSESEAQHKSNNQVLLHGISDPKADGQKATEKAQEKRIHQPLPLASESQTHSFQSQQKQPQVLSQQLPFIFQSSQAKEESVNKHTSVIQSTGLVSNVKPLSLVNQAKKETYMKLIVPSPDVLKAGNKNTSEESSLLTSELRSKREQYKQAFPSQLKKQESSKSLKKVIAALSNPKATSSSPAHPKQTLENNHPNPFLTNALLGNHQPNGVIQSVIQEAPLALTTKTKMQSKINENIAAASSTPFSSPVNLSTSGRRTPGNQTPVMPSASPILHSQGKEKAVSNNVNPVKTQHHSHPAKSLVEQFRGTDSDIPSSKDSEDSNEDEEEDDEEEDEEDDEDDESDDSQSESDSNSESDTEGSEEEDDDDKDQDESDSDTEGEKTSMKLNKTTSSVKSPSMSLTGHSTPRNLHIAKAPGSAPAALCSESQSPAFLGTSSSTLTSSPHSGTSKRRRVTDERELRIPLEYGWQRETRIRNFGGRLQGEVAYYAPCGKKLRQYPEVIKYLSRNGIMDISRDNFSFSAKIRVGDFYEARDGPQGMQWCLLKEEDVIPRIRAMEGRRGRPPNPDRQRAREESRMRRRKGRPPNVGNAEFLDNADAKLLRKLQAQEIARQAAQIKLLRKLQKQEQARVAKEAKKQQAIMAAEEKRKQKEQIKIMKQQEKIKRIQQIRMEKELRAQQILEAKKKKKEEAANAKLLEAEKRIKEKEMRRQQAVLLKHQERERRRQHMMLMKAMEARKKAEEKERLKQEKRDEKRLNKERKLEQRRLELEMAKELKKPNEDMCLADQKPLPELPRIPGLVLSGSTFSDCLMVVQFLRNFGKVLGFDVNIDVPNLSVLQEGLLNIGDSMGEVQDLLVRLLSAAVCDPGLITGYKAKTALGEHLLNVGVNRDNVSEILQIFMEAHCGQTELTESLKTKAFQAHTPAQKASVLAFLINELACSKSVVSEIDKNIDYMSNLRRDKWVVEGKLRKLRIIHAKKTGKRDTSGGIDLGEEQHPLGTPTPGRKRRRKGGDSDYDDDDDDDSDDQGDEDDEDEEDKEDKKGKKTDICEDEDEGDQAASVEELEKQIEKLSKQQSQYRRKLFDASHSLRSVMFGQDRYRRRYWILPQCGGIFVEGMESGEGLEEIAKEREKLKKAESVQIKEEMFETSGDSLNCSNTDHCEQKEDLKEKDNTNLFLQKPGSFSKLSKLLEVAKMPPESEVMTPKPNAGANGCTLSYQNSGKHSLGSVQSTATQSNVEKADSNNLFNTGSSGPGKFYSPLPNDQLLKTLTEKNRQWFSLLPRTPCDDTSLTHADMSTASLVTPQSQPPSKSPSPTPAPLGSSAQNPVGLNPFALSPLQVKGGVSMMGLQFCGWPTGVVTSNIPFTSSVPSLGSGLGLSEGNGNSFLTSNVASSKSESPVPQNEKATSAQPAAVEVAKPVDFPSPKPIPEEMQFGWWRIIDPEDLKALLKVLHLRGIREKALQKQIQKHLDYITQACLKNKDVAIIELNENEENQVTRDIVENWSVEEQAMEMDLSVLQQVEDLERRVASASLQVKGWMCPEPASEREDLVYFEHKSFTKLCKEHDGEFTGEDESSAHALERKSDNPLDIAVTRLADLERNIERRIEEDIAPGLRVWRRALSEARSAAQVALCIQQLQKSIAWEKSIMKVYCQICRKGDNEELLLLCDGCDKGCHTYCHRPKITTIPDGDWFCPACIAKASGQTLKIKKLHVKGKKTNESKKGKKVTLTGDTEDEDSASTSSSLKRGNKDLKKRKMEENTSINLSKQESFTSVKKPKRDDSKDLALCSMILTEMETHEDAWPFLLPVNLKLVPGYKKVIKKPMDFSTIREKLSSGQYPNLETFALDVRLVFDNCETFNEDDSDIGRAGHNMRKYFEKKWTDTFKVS
Method in brief: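 AlphaScreen displacement of biotin-H3(5-23)K14Ac peptide (50 nM final) from BAZ2B (50 nM final) in PBS pH 7.4, 0.01% Tween-20; complex preformed 30 min RT, then compounds (top 110 uM) 30 min RT, beads 20 min dark.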
O=C(CCN1CCN(c2ccccc2)CC1)NNC(=S)Nc1ccccc1 was tested, and the “activity change, negative = inhibition” value was -17.5%. With COc1cccc(C(=O)NNS(=O)(=O)c2ccc(F)cc2)c1 the “activity change, negative = inhibition” value was 8.36% [at 0.457 µM]. In the case of Cc1ccc(NC(=S)NCCc2ccc(Cl)cc2)c(C)c1, the Potency is reported as 79.4 µM (active). Cc1ccc(CNS(=O)(=O)c2ccc(C(=O)N(C)C)s2)cc1 was tested, and the “activity change, negative = inhibition” value was -0.589%. CCN1C(=O)c2ccccc2S(=O)c2ccc(C(=O)NCc3ccc(F)cc3)cc21 (stereo unspecified) was tested, and the “activity change, negative = inhibition” value was -14.5%. In the case of Cc1ccc(-c2nn3c(=O)cc(CN4CCN(S(=O)(=O)c5ccc(Cl)cc5)CC4)nc3s2)cc1, the “activity change, negative = inhibition” value is reported as -2.85%. In the case of Cc1cc(O)c(C(c2ccccc2)N2CCN(c3ccccc3F)CC2)c(=O)n1Cc1ccco1 (stereo unspecified), the “activity change, negative = inhibition” value is reported as -38.4%. CCCCC(=O)OC1=CN(Cc2ccccc2)S(=O)(=O)c2ccccc21 was tested, and the “activity change, negative = inhibition” value was 10.3%. O=C(CCC1CCCN(Cc2ccc(O)c(Cl)c2)C1)NCc1ccccc1F (stereo unspecified) was tested, and the “activity change, negative = inhibition” value was -15%. For CCOC(=O)c1ccc(NC(=O)Cn2c(=O)n(-c3ccc(C)cc3)c(=O)c3c2cnn3C)cc1, the “activity change, negative = inhibition” value was -1.23%. With CCOc1ccccc1CNC(=O)C1CCCN(S(=O)(=O)c2ccc3c(ccn3C)c2)C1 (stereo unspecified) the “activity change, negative = inhibition” value was -3.49%. In the case of Cc1cccc(N2CCN(C(=O)c3ccccc3NC(=O)C3CCCCC3C(=O)O)CC2)c1 (stereo unspecified), the “activity change, negative = inhibition” value is reported as -2.25%. With O=C(CN1CCN(S(=O)(=O)c2cc(Cl)ccc2Cl)CC1)c1ccc(O)c(O)c1 the Potency was 44.7 µM (active). For CC(=O)Nc1cccc(-c2csc(Nc3cccc(C)n3)n2)c1, the “activity change, negative = inhibition” value was -4.54%. For Cn1c(=O)c2c(nc(SCC(=O)Nc3ccc(F)cc3)n2Cc2ccccc2)n(C)c1=O, the Potency was “inactive”. For CC(C)(C)c1ccc(S(=O)(=O)Nc2ccc(O)c(Sc3nc4ccccc4s3)c2)cc1, the “activity change, negative = inhibition” value was -36.8%. CCOC(=O)C1C(c2ccc(Cl)cc2)NC(=S)NC1(O)C(F)(F)F (stereo unspecified) was tested, and the “activity change, negative = inhibition” value was 12.4%. CC(=O)c1ccc(NC(=O)CSc2c(C(C)C)cnc3c2c(=O)n(C)c(=O)n3C)cc1 was tested, and the “activity change, negative = inhibition” value was 4.33%. C#CCOCCOCCOCCNc1nc(N2CCN(C(=O)CCCCCCCCCCNC(=O)Cn3cc(CCCCCN)nn3)CC2)nc(N2CCN(C(=O)CCCCCCCCCCNC(=O)[C@H](CO)n3cc(CCCSC)nn3)CC2)n1 was tested, and the Potency was 50.1 µM (active). For Cc1ccc(NC(=O)CN2C(=O)C(c3ccc(F)cc3)=NC23CCCCCC3)c(C)c1, the “activity change, negative = inhibition” value was 37.2%. With CCN(c1ccc(NC(=O)COC(=O)CCc2nc3ccccc3n2-c2ccccc2)cc1)C(C)C the Potency was 25.1 µM (active). CCN1CCN(c2ncc3c(n2)CC(c2ccccc2O)CC3=O)CC1 (stereo unspecified) was tested, and the “activity change, negative = inhibition” value was -3.34%. In the case of CCOc1ccc(CCNC(=O)c2csc3c2CCCCC3)cc1, the “activity change, negative = inhibition” value is reported as 3.42%. For COc1ccc(CCNCc2c(C(=O)O)c(C)n(Cc3cccc(C)c3)c2C)cc1OC, the “activity change, negative = inhibition” value was -16.7%. For COC(=O)c1ccc(NC(=O)CCc2c(C)nc3c(c(C)nn3-c3ccc(C)cc3)c2C)cc1, the “activity change, negative = inhibition” value was -0.711%. With COc1cc(/C=C/C(=O)N2CCc3ccccc3C2)cc(OC)c1OC the “activity change, negative = inhibition” value was -6.42%. For O=C(NCc1ccccc1)c1ccc2c(c1)nc1n2CCCCC1, the “activity change, negative = inhibition” value was 7.55%. With COc1cc(OC)c(C(=O)Nc2ccccc2-c2ccccc2)cc1OC the “activity change, negative = inhibition” value was -25.7%. For COc1cccc(NC(=O)c2ccc3nc(CCc4ccccc4)oc3c2)c1, the “activity change, negative = inhibition” value was 0.792%. CCCCc1nn2c(=O)cc(COC(=O)c3ccc(NC(=O)c4ccccc4C)cc3)nc2s1 was tested, and the “activity change, negative = inhibition” value was -9.26%. With O=C(Cn1c(=O)nc(-c2ccccc2)c2cc(Cl)ccc21)NCc1ccc(Cl)cc1 the “activity change, negative = inhibition” value was -12.4%. In the case of CC(C)NC(=O)C(=O)N/N=C/c1ccco1, the “activity change, negative = inhibition” value is reported as 6.63%. COC(=O)CCCC1=CC2=CC(=O)C(C)(OC(=O)c3cccs3)C(=O)C2=CN1CC1CC1 (stereo unspecified) was tested, and the “activity change, negative = inhibition” value was -30.3%. In the case of C/C=C/c1ccc(OCCOc2ccc(C=O)cc2OC)c(OC)c1, the “activity change, negative = inhibition” value is reported as -0.85%. In the case of O=c1oc2c(CN3CCCCC3)c(O)ccc2c2c1CCCCC2, the “activity change, negative = inhibition” value is reported as -12.4%. For O=C(CSc1nnc(-c2ccccc2F)o1)Nc1cccc(C(F)(F)F)c1, the “activity change, negative = inhibition” value was -13%. In the case of COc1ccc(NC(C)=O)cc1NC(=O)CN1CCN(c2ccc(F)cc2)CC1, the “activity change, negative = inhibition” value is reported as -18.2%. In the case of Cc1ccccc1CSc1nc2c([nH]c3ccccc32)c(=O)n1C, the “activity change, negative = inhibition” value is reported as 5.09%. For Cc1ccc(Cc2nc3ccccc3nc2SCC(=O)Nc2cccc(C(F)(F)F)c2)cc1, the “activity change, negative = inhibition” value was -2.14%. With CCc1ccc(CNC(=O)c2ccc(CS(=O)c3ccc(Br)cc3)o2)cc1 (stereo unspecified) the “activity change, negative = inhibition” value was 0.453%. For CC(=O)Nc1ccc(Nc2cc(C)nc(Nc3ccc(NC(C)=O)cc3)n2)cc1, the Potency was 56.2 µM (active). In the case of COCCNC(=S)N1CCN(C)CC1, the Potency is reported as 39.8 µM (active). CN(C)S(=O)(=O)c1ccc(Oc2ccc(S(=O)(=O)N(C)C)cc2)cc1 was tested, and the “activity change, negative = inhibition” value was 0.486%. In the case of Cc1ccc(OCC(=O)Nc2ccc(N3CCN(C(=O)c4ccco4)CC3)cc2)c(C)c1, the Potency is reported as 31.6 µM (active). COc1cc(CN(C(=O)c2ccccc2Br)c2ccccn2)cc(OC)c1OC was tested, and the “activity change, negative = inhibition” value was -18.4%. CCOC(=O)c1c(NC(=O)CSc2nnc(Cc3csc(N)n3)n2C)sc(C)c1C was tested, and the Potency was 12.6 µM (active). O=C(Nc1ccccc1Cl)N1CCC(CN2CCCC2)CC1 was tested, and the “activity change, negative = inhibition” value was 2.8%. For N/C(=N\OC(=O)Cc1ccc([N+](=O)[O-])cc1)c1ccccn1, the Potency was 50.1 µM (active). In the case of CCCOc1ccc(/C(O)=C2/C(=O)C(=O)N(CCN(C)C)C2c2ccc(OC)c(OC)c2)cc1 (stereo unspecified), the Potency is reported as 79.4 µM (active). With Brc1ccc2c(c1)NC(c1cccnc1)=NC(c1ccccc1)=N2 the “activity change, negative = inhibition” value was -2.3%. CC(C)(C)NC(=O)CSc1nc(-c2ccc(F)cc2)cc(C(F)(F)F)n1 was tested, and the “activity change, negative = inhibition” value was -4.35%.
